The record followed here is PubChem BioAssay (Tox21).

Inconclusive results are not listed. A number with no mark means an inactive call. Calls of active or inactive are those of the source. Calls come from the whole dose curve; as a rule, active = well fitted activation curve with a large enough effect in the repeat runs; inconclusive = weak or mixed curves; inactive = flat fitted curve, though single readings scatter.
% is set by controls: 0 for no effect and ±100 for the full control effect; potency is the fitted concentration of half-maximal effect.

This assay is described as follows: Caspase-3/7 induction in HepG2 cells by small molecules, qHTS assay (AID 1346978). Note: nearly all actives have a fitted effect of over 15% in size. The note with it: HepG2 caspase-3/7 activation, Caspase-Glo luminescence, 17 h; series mostly up to 92.4 µM; caspase activation: at the top concentration. From the text:
National Center for Advancing Translational Sciences [NCATS] NIH Chemical Genomics Center [NCGC] U.S. Environmental Protection Agency [EPA] National Institutes of Environmental Health Sciences [NIEHS] National Toxicology Program [NTP] Assay overview: Apoptosis is a process of programmed cell death and plays a central role in the development of multicellular organisms. It is a highly regulated process and induces cell death by activating caspases, which are the members of cysteine aspartic acid-specific protease (caspase) family. Caspases involved in apoptosis are classified by their mechanism of action as initiator caspases (caspase-2, -8, -9 and -10) and executioner caspases (caspase-3, -6, and -7). Inhibition of apoptosis results in number of cancers, autoimmune diseases, inflammatory diseases and viral infection. To identify small molecule compounds that induce apoptosis, a homogeneous, luminescent Caspase-Glo 3/7 assay was used. Wild type HepG2 cells were used to screen Tox21 libraries for identifying caspase-3/7 activity inducers.
Assay Protocol Summary: HepG2 cells were dispensed at 2,000 per well in 5uL of culture medium into white solid bottom 1536-well plates (Corning Life Sciences, Corning, NY) using a Multidrop Combi (Thermo Scientific, Waltham, MA) dispenser. The assay plates were incubated at 37 C and 5% CO2 for 5hr, and then 23nL of compounds dissolved in DMSO and positive control were transferred using a Pintool station (Wako, San Diego, CA). The assay plates were incubated at 37C and 5% CO2 for 17hr. For caspase-3/7 activity read, 4uL of Caspase-Glo 3/7 reagent (Promega Corporation, Madison, WI) was added to each well of the assay plates using Flying Reagent Dispenser (FRD, Aurora Discovery, San Diego, CA) and incubated the assay plates at room temperature for 30min. The luminescence signal was quantified using a ViewLux plate reader (Perkin Elmer, Shelton, CT).
(Quantitative high-throughput screening tests each substance at several concentrations.)
Turning to `COC(OC)(C(=O)c1ccccc1)c1ccccc1`, the “caspase activation” value is 1.07%.
Take `CC(C)CCCCCCOC(=O)CCCCC(=O)OCCCCCCC(C)C`: the “caspase activation” value is 0.56%.
On to `Cc1cc(O)c(C(C)C)cc1Cl`, for which the “caspase activation” value was 3.79% [at 42.5 µM].
Consider `C[C@@H]1C[C@H]2[C@@H]3CCC4=CC(=O)C=C[C@]4(C)[C@@]3(F)[C@@H](O)C[C@]2(C)[C@@]1(O)C(=O)CO`, for which the “caspase activation” value is -1.7%.
`CN1C(=O)CC(C)(c2ccccc2)C1=O` (stereo not given): the “caspase activation” value is -0.64% [at 42.5 µM].
Regarding `c1ccc(COCc2ccccc2)cc1`, the “caspase activation” value is 0.384%.
Same read-out and setting: then `Cc1cc2nc3ccc(=[N+](C)C)cc-3sc2cc1N`, with -6.25% [at 42.5 µM].
In the case of `CNC(=S)NC`, the “caspase activation” value was 0.286%.
`CC(=O)CC(c1ccc([N+](=O)[O-])cc1)c1c(O)c2ccccc2oc1=O` (stereo not given): the “caspase activation” value was -0.616% [at 42.5 µM].
Same read-out and setting: then `CCCCN(CCCC)C(=S)SSC(=S)N(CCCC)CCCC`, with -2.41%.
In the case of `Cc1ccccc1N1C(=O)c2cc(S(N)(=O)=O)c(Cl)cc2NC1C` (stereo not given), the “caspase activation” value is -0.947% [at 42.5 µM].
As for `CN(C(=O)C(Cl)Cl)c1ccc(OC(=O)c2ccco2)cc1`, the “caspase activation” value was 0.333% [at 42.5 µM].
For the compound `CCCCC1C(=O)N(c2ccccc2)N(c2ccc(O)cc2)C1=O` (stereo not given), the “caspase activation” value was 0.0104% [at 42.5 µM].
As for `CN(C)C(=O)Nc1ccc(Oc2ccc(Cl)cc2)cc1`, the “caspase activation” value was -3.07%.
As to `C[N+](C)(C)CCOC(N)=O`, the “caspase activation” value is -1.21% [at 42.5 µM].
The same measure, in the same setting: then `O=C(NCCCN1CCOCC1)c1ccc(Cl)cc1`, with 0.727% [at 42.5 µM]; and `CCCCC(CC)C(=O)OCCOCCOCCOCCOC(=O)C(CC)CCCC` (stereo not given), with -0.65%.
The same measure, in the same setting: then `CCC(C)(O)CCC=C(C)C` (stereo not given), with -1.37%; and `NC(=O)Nc1ccc(Cl)cc1`, with -1.96%.
For `CCOC(=O)N1CCC(n2c(=O)[nH]c3cc(Cl)ccc32)CC1`, the “caspase activation” value is -9.87% [at 42.5 µM].
As to `COCCOC(=O)C1=C(C)NC(C)=C(C(=O)OC/C=C/c2ccccc2)C1c1cccc([N+](=O)[O-])c1` (stereo not given), the “caspase activation” value was -2.36% [at 42.5 µM].
With `COC(=O)Nc1nc2ccc(C(=O)c3cccs3)cc2[nH]1`, the Potency was 266 nM (active).
As to `CC(COc1ccc(C(C)(C)C)cc1)OS(=O)OCCCl` (stereo not given), the “caspase activation” value is -6.72%.
For `C=CC(=O)NCOCC(C)C`, the “caspase activation” value is 0.472%.
On to `Cc1cnc(C)c(C)n1`, for which the “caspase activation” value was 0.869%.
In the case of `O=Cc1c(Cl)cccc1Cl`, the “caspase activation” value is -0.893%.
Same read-out and setting: then `CCCCC(CC)CNCC(CC)CCCC` (stereo not given), with -0.461%; and `Nc1ccc(S(=O)(=O)O)cc1`, with 0.326%; and `CC1=CC(O)CC(C)(C)C1` (stereo not given), with -0.286%.
As for `C[C@]12CCC(=O)C=C1C=C[C@@H]1[C@@H]2CC[C@@]2(C)[C@H]1CC[C@@]21CCC(=O)O1`, the “caspase activation” value was -2.97% [at 42.5 µM].
Take `CCCCC(=O)O[C@]1(C(=O)CO)[C@@H](C)C[C@H]2[C@@H]3CCC4=CC(=O)C=C[C@]4(C)[C@@]3(F)[C@@H](O)C[C@@]21C`: the “caspase activation” value was -2.7%.
The same measure, in the same setting: then `c1cnc2c(n1)CCCC2`, with -2.09%.
For `O=C(CCCCCCCCC#CI)Oc1ccccc1`, the “caspase activation” value is -1.02% [at 42.5 µM].
Regarding `O=[N+]([O-])c1cccc(S(=O)(=O)NCCNS(=O)(=O)c2cccc([N+](=O)[O-])c2)c1`, the “caspase activation” value is 0.256% [at 42.5 µM].
On the same count and under the same terms, then `CC(C)(O)c1ccccc1CC[C@@H](SCC1(CC(=O)O)CC1)c1cccc(/C=C/c2ccc3ccc(Cl)cc3n2)c1`, with -0.144% [at 42.5 µM].
In the case of `Cc1cc(C(=C2C=CC(=Nc3ccc(S(=O)(=O)O)cc3S(=O)(=O)O)C=C2)c2ccc(Nc3ccc(S(=O)(=O)O)cc3)cc2)ccc1N`, the “caspase activation” value is -2.39% [at 42.5 µM].
Take `O=C(CCCCCCC(=O)Nc1ccccc1)NO`: the Potency is 4220 nM (active).
Take `CCN(CC)CCNC(=O)c1ccc(NC(C)=O)cc1`: the “caspase activation” value was 0.0716% [at 42.5 µM].
As for `C[N+]1(C)CCC(=C(c2ccccc2)c2ccccc2)CC1`, the “caspase activation” value is -1.02% [at 42.5 µM].
For the compound `c1cc[c]([Bi]([c]2ccccc2)[c]2ccccc2)cc1`, the “caspase activation” value was -1.59%.
